In PubChem BioAssay (NCI) one finds growth data, which are given here for eight compounds.

Test systems include MOLT-4 leukemia; SR leukemia; RPMI-8226 leukemia; OVCAR-8 ovarian; OVCAR-5 ovarian; OVCAR-4 ovarian; SK-OV-3 ovarian; IGROV1 ovarian; OVCAR-3 ovarian; NCI/ADR-RES ovarian; T-47D breast; BT-549 breast; MDA-MB-435 melanoma; SW-620 colon; MCF7 breast; HCT-116 colon; HCC-2998 colon; KM12 colon; HS 578T breast.
What all share (test): NCI-60 one-dose screen, 48 h (100 = growth as untreated, 0 = no growth, -100 = all killed)
Conditions in all cases: 10 µM unless noted

Values joined by “and” are separate entries in the source; they are usually repeats but may differ in a detail not shown here. Identical values can stand only once. Compounds without any hit were thinned out: in the full panel of roughly 83,000, 20% have a hit.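 Cells were grown in 96-well plates and exposed to the test compound at a single concentration for 48 hours; results are reported as percent growth, with values below 10 considered active.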 Active and inactive are the calls of the source.

`O=C(O)c1ccc(=O)[nH]c1`: the growth is 119% (inactive) and 99.2% (inactive) in the assay with MOLT-4 leukemia; 87.7% (inactive) and 105% (inactive) with SR leukemia; 103% (inactive) and 96.5% (inactive) in the assay with RPMI-8226 leukemia; 101% (inactive) and 103% (inactive) in the assay with OVCAR-8 ovarian; 90.3% (inactive) and 106% (inactive) with OVCAR-5 ovarian; 111% (inactive) and 106% (inactive) in the assay on OVCAR-4 ovarian. Moreover, the growth with SK-OV-3 ovarian is 98.9% (inactive) and 93% (inactive); in the assay with IGROV1 ovarian, 109% (inactive); in the assay with OVCAR-3 ovarian, 113% (inactive) and 108% (inactive); in the assay on NCI/ADR-RES ovarian it was 88.9% (inactive) and 102% (inactive); in the assay with T-47D breast it was 88.8% (inactive) and 89.6% (inactive); in the assay with BT-549 breast it was 89.7% (inactive). Besides, the growth in the assay on MDA-MB-435 melanoma was 106% (inactive) and 103% (inactive); in the assay with SW-620 colon, 105% (inactive) and 107% (inactive); with MCF7 breast it was 126% (inactive) and 93.4% (inactive); in the assay on HCT-116 colon, 103% (inactive) and 93.7% (inactive); with HCC-2998 colon, -49% (active) and 101% (inactive); in the assay on KM12 colon, 103% (inactive) and 105% (inactive).
In the case of `COc1ccc(C(C#N)C(C)=O)cc1` (centres undefined), the growth is 99.7% (inactive) in the assay on MOLT-4 leukemia; 98.8% (inactive) in the assay on SR leukemia; 101% (inactive) with RPMI-8226 leukemia; 95.5% (inactive) in the assay with OVCAR-8 ovarian; 95.3% (inactive) in the assay with OVCAR-5 ovarian; 131% (inactive) with OVCAR-4 ovarian. In addition, the growth with SK-OV-3 ovarian was 99% (inactive); in the assay on IGROV1 ovarian it was 114% (inactive); in the assay on OVCAR-3 ovarian, 108% (inactive); with NCI/ADR-RES ovarian it was 102% (inactive); in the assay with T-47D breast, 104% (inactive); in the assay on BT-549 breast, 100% (inactive). For the same compound, the growth with MDA-MB-435 melanoma was 123% (inactive); in the assay with SW-620 colon it was 104% (inactive); in the assay with MCF7 breast, 102% (inactive); in the assay on HCT-116 colon, 105% (inactive); with KM12 colon, 98.5% (inactive).
For the compound `Cc1cc(N)ccc1N`, the growth in the assay on MOLT-4 leukemia is 107% (inactive); in the assay on SR leukemia, 110% (inactive); in the assay on RPMI-8226 leukemia, 77% (inactive); in the assay with OVCAR-8 ovarian, 96.1% (inactive); in the assay on OVCAR-5 ovarian, 96% (inactive); in the assay with OVCAR-4 ovarian it was 104% (inactive). In addition, the growth in the assay on SK-OV-3 ovarian was 99.9% (inactive); with IGROV1 ovarian, 108% (inactive); with HS 578T breast, 104% (inactive); with NCI/ADR-RES ovarian, 105% (inactive); in the assay with BT-549 breast, 90.4% (inactive); in the assay on MDA-MB-435 melanoma it was 116% (inactive). The growth with SW-620 colon was 96.6% (inactive); in the assay with MCF7 breast it was 92.2% (inactive); in the assay with HCT-116 colon it was 91.8% (inactive); in the assay with HCC-2998 colon it was 93.2% (inactive); with KM12 colon, 104% (inactive).
As for `Cc1ccc(NC2=N[C@]34CC(=O)CC[C@]3(C)[C@H]3CC[C@]5(C)C(=O)CC[C@H]5[C@@H]3C[C@@H]4S2)c(C)c1`, the growth was -0.311% (active) in the assay on MOLT-4 leukemia; -0.627% (active) in the assay on SR leukemia; -3.52% (active) with RPMI-8226 leukemia; 31.7% (inactive) with OVCAR-8 ovarian; 59.1% (inactive) with OVCAR-5 ovarian; 59.6% (inactive) in the assay on OVCAR-4 ovarian. Besides, the growth in the assay with SK-OV-3 ovarian was 78.5% (inactive); with IGROV1 ovarian, 17.7% (inactive); with HS 578T breast it was 45.3% (inactive); in the assay with NCI/ADR-RES ovarian, 53.4% (inactive); with T-47D breast it was 41.8% (inactive); in the assay on BT-549 breast, 2.85% (active). Also, the growth in the assay on MDA-MB-435 melanoma is 16.9% (inactive); in the assay with SW-620 colon, 4.35% (active); in the assay on MCF7 breast, 18.2% (inactive); with HCT-116 colon it was -27.3% (active); in the assay on HCC-2998 colon, 84.5% (inactive).
Consider `O=NN(c1ccccc1)c1ccccc1`, for which the growth is 114% (inactive) in the assay on MOLT-4 leukemia; 99.5% (inactive) with SR leukemia; 107% (inactive) with RPMI-8226 leukemia; 102% (inactive) in the assay with OVCAR-8 ovarian; 107% (inactive) in the assay on OVCAR-5 ovarian; 110% (inactive) in the assay on OVCAR-4 ovarian. The growth with SK-OV-3 ovarian was 105% (inactive); in the assay on OVCAR-3 ovarian, 102% (inactive); in the assay on HS 578T breast, 107% (inactive); in the assay with NCI/ADR-RES ovarian, 100% (inactive); with T-47D breast, 107% (inactive); with BT-549 breast it was 122% (inactive). For the same compound, the growth in the assay with MDA-MB-435 melanoma is 105% (inactive); in the assay with SW-620 colon, 102% (inactive); in the assay on MCF7 breast it was 99.8% (inactive); with HCT-116 colon, 95.4% (inactive); in the assay with HCC-2998 colon, 101% (inactive).
Turning to `C[C@]12CC[C@H]3[C@@H](CC=C4c5nc(-c6ccc(Br)cc6)sc5CC[C@@]43C)[C@@H]1CC[C@@H]2O`, the growth with MOLT-4 leukemia was 89.2% (inactive); in the assay on SR leukemia, 98.2% (inactive); with RPMI-8226 leukemia it was 54.6% (inactive); with OVCAR-8 ovarian, 106% (inactive); in the assay with OVCAR-5 ovarian, 90% (inactive); in the assay on OVCAR-4 ovarian, 95.1% (inactive). In addition, the growth with SK-OV-3 ovarian was 95.1% (inactive); in the assay on IGROV1 ovarian, 99.1% (inactive); in the assay on HS 578T breast, 74% (inactive); in the assay on NCI/ADR-RES ovarian it was 99.5% (inactive); in the assay on T-47D breast it was 92.6% (inactive); in the assay with BT-549 breast, 82.8% (inactive). Besides, the growth in the assay with MDA-MB-435 melanoma was 96.1% (inactive); with SW-620 colon, 108% (inactive); with MCF7 breast, 87.2% (inactive); in the assay with HCT-116 colon, 84.9% (inactive); with HCC-2998 colon, 110% (inactive).
`CCOC(=O)c1cncn1C(C)c1ccccc1` (centres undefined): the growth in the assay on MOLT-4 leukemia is 94.5% (inactive); in the assay with SR leukemia it was 90.2% (inactive); in the assay on RPMI-8226 leukemia, 105% (inactive); in the assay on OVCAR-8 ovarian, 102% (inactive); in the assay with OVCAR-5 ovarian, 105% (inactive); in the assay with OVCAR-4 ovarian, 109% (inactive). The growth in the assay on SK-OV-3 ovarian is 103% (inactive); with IGROV1 ovarian, 107% (inactive); with HS 578T breast it was 97.2% (inactive); with NCI/ADR-RES ovarian, 109% (inactive); with T-47D breast, 105% (inactive); in the assay on BT-549 breast, 100% (inactive). Also, the growth with MDA-MB-435 melanoma is 108% (inactive); in the assay with SW-620 colon, 115% (inactive); in the assay with MCF7 breast, 114% (inactive); in the assay on HCT-116 colon it was 106% (inactive); with HCC-2998 colon, 118% (inactive); with KM12 colon, 104% (inactive).
As for `O=[N+]([O-])c1cc(Cl)c(Cl)cc1Cl`, the growth was 102% (inactive) and 103% (inactive) in the assay on MOLT-4 leukemia; 86.5% (inactive) and 108% (inactive) in the assay with SR leukemia; 97.4% (inactive) and 112% (inactive) in the assay on RPMI-8226 leukemia; 108% (inactive) with OVCAR-8 ovarian; 110% (inactive) and 99.6% (inactive) with OVCAR-5 ovarian; 108% (inactive) and 113% (inactive) in the assay with OVCAR-4 ovarian. Also, the growth in the assay on SK-OV-3 ovarian is 123% (inactive) and 110% (inactive); in the assay with IGROV1 ovarian, 111% (inactive) and 109% (inactive); in the assay on HS 578T breast it was 95.9% (inactive); in the assay on NCI/ADR-RES ovarian, 102% (inactive) and 104% (inactive); in the assay with T-47D breast, 107% (inactive) and 108% (inactive); with BT-549 breast, 121% (inactive) and 119% (inactive). The growth in the assay on MDA-MB-435 melanoma was 101% (inactive) and 107% (inactive); in the assay with SW-620 colon, 100% (inactive) and 105% (inactive); with MCF7 breast, 99% (inactive) and 113% (inactive); in the assay with HCT-116 colon it was 107% (inactive) and 106% (inactive); with HCC-2998 colon, 94.2% (inactive) and 118% (inactive); with KM12 colon, 109% (inactive) and 113% (inactive).
